Results published in PubChem BioAssay.
For part of these data: Measured potencies and affinities stand elsewhere. The source made the active and inactive calls.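 How the source made its calls, unless noted: active means primary screen hit whose fluorescence ratio, in both repeats, exceeds the weak agonist control mean by 3 SD; inactive means the rest.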

Legend:
[1] = test system: TRPC4 beta (transient receptor potential cation channel C4), mouse; assay: activators of mouse TRPC4 channel, confirmation, cell-based, Fluo4 calcium, HEK293 TRPC4beta/mu-opioid, duplicates, 10 µM (AID 2426;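 active means fluorescence ratio normalized to control raised more than 50% in primary screen plus both repeat runs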); conditions: Fluo4 calcium fluorescence, at 10 µM; stronger effect = higher value
[2] = test system: transient receptor potential cation channel C4 beta (TRPC4), mouse; assay: activators of mouse TRPC4 channel, confirmation, cell-based, second round, Fluo4, HEK293 TRPC4beta/mu-opioid, 1 µM (AID 2461;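 active means primary screen active and over 50% activation in each of two duplicate runs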); conditions: Fluo4 calcium fluorescence, at 1 µM; stronger effect = higher value
[3] = test system: TRPC4 (transient receptor potential cation channel C4 beta), mouse; assay: positive allosteric modulators of mouse TRPC4, confirmation, cell-based, second round, Fluo-4, HEK293 TRPC4beta/mu-opioid, 1 µM (AID 2554); conditions: DAMGO EC20, Fluo-4 calcium flux, at 1 µM; stronger effect = higher value
[4] = test system: TRPC4 beta (transient receptor potential cation channel C4), mouse; assay: positive allosteric modulators of mouse TRPC4, confirmation, cell-based, Fluo-4, HEK293 TRPC4beta/mu-opioid (AID 2555;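 active means primary screen hit whose calcium fluorescence ratio, in both repeats, exceeds the weak agonist control mean by 3 SD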); conditions: DAMGO EC20, Fluo-4 calcium flux, at 10 µM; stronger effect = higher value
[5] = biological target: Short transient receptor potential channel 4 (Mus musculus) (UniProt Q9QUQ5); assay: inhibitors of mouse TRPC4 channel, confirmation, cell-based, Fluo4, HEK293 TRPC4beta/mu-opioid (AID 2636;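 active means calcium signal cut by more than 3 SD below the full-agonist control yet still positive, in both repeats and the earlier primary screen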); conditions: DAMGO, Fluo4 calcium flux, at 10 µM; stronger effect = higher value
[6] = biological target: Short transient receptor potential channel 4 (Mus musculus) (UniProt Q9QUQ5); assay: inhibitors of mouse TRPC4 channel, confirmation, cell-based, second round, Fluo4, HEK293 TRPC4beta/mu-opioid, 1 µM (AID 2637;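 active means calcium signal ratio cut to more than 3 SD under the fully stimulated control mean yet still positive, in both repeats and the primary screen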); conditions: Fluo4 calcium flux, DAMGO, at 1 µM; stronger effect = higher value
[7] = biological target: Short transient receptor potential channel 4 (Mus musculus) (UniProt Q9QUQ5); assay: mouse TRPC4 channel activators, dose response, cell-based, HEK293 TRPC4/mu-opioid, Fluo-4 calcium (AID 434937;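 active means primary screen activator hit with a dose response curve and TRPC4 channel activation at any tested dose; inactive means no activation, no dose response, or not a primary hit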)
[8] = biological target: Short transient receptor potential channel 4 (Mus musculus) (UniProt Q9QUQ5); assay: TRPC4 positive allosteric modulators, dose response, cell-based, HEK293 TRPC4/mu-opioid, Fluo-4 calcium, EC20 DAMGO (AID 434941;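 active means earlier screen potentiator hit that boosts the TRPC4 ion channel at some dose, with a dose response; inactive means no potentiation, no dose response, or not a prior hit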;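 further: calcium entry triggered by an EC20 dose of DAMGO at the co-expressed mu-opioid receptor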)
[9] = biological target: Short transient receptor potential channel 4 (Mus musculus) (UniProt Q9QUQ5); assay: mouse TRPC4 channel inhibitors, dose response, cell-based, HEK293 TRPC4/mu-opioid, Fluo-4 calcium (AID 434942;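 active means primary screen inhibitor hit that blocks the TRPC4 channel at some tested dose, yielding a dose curve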)
[10] = biological target: Short transient receptor potential channel 6 (Mus musculus) (UniProt Q61143); assay: inhibition of mouse TRPC6 channel, confirmation, selectivity assay for TRPC4 inhibitor project, cell-based, HEK293, membrane potential dye, duplicate (AID 434948;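 active means active in primary screen and both duplicates, each dropping signal beyond three positive-control SD with fluorescence still positive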); conditions: HEK293 TRPC6, membrane potential dye fluorescence, at 10 µM, stimulated with maximal-effect acetylcholine; stronger effect = higher value
[11] = biological target: Short transient receptor potential channel 6 (Mus musculus) (UniProt Q61143); assay: activation of mouse TRPC6 channel, confirmation, selectivity assay for TRPC4 activator project, cell-based, HEK293, membrane potential dye, duplicate (AID 434950;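 active means membrane potential signal rise above negative control mean plus 3 SD in both duplicates, also active in the earlier TRPC4 screen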); conditions: HEK293 TRPC6, membrane potential fluorescence, at 10 µM; stronger effect = higher value
[12] = biological target: Short transient receptor potential channel 6 (Mus musculus) (UniProt Q61143); assay: TRPC6 potentiation by TRPC4 potentiator hits, confirmation, selectivity assay for TRPC4 potentiator project, HEK293 cells, membrane potential dye, duplicate (AID 434952;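 active means compound raising the membrane signal above positive-control mean plus 3 SD in both repeats, and a primary screen hit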); conditions: HEK293 TRPC6, membrane potential dye fluorescence, at 10 µM, maximal acetylcholine added after compound; stronger effect = higher value
[13] = biological target: Short transient receptor potential channel 4 (Mus musculus) (UniProt Q9QUQ5); assay: calcium flux activators in TRPC4/5HT1a cells, counter-screen for TRPC4 activator project, cell-based, second counter screen, HEK293 TRPC4/5HT1a, Fluo-4 (AID 434977;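 active means calcium signal rise above buffer-control mean plus 5 SD in both duplicates, and also a hit in the primary screen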); conditions: Fluo-4 calcium flux, at 10 µM; stronger effect = higher value
[14] = calcium flux inhibitors in TRPC4/5HT1a cells, confirmation, counter-screen for TRPC4 inhibitor project, cell-based, second counter screen, HEK293 TRPC4/5HT1a, Fluo-4 (AID 434978;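 active means primary screen active whose calcium signal fell more than 3 SD beyond the full-serotonin control mean in both duplicate plates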;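 further: serotonin given first at submaximal then at maximal dose after compound preincubation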); conditions: Fluo-4 calcium flux, at 10 µM, serotonin added to trigger calcium flux; stronger effect = higher value
[15] = test system: TRPC4 (mouse), co-expressed with 5HT1a in HEK293; assay: calcium flux potentiators in TRPC4/5HT1a cells, confirmation, counter-screen for TRPC4 potentiator project, cell-based, second counter screen, HEK293 TRPC4/5HT1a, Fluo-4 (AID 434979;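 active means signal rise over 3 SD above mean of control wells given weak agonist, in both repeats and first screen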); conditions: Fluo-4 calcium flux, at 10 µM, serotonin added at its EC20 dose; stronger effect = higher value
[16] = calcium flux activation in mu-opioid HEK293 cells, confirmation, counter-screen for TRPC4 activator project, cell-based, HEK293 mu-opioid receptor line (AID 449723;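 active means hit in primary screen, with calcium signal over 5 SD above buffer well mean in both duplicates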;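 further: counter screen cells carry the mu-opioid receptor alone and lack TRPC4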); conditions: Fluo-4 calcium fluorescence, at 10 µM; stronger effect = higher value
[17] = calcium flux enhancement in mu-opioid HEK293 cells, confirmation, counter-screen for TRPC4 allosteric potentiator project, cell-based, HEK293 mu-opioid receptor line (AID 449724;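 active means calcium signal rise more than 3 SD above the low-dose agonist control mean, in both duplicate plates and the primary screen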); conditions: Fluo-4 calcium flux, at 10 µM, compound added before EC20 DAMGO stimulus; stronger effect = higher value

Short transient receptor potential channel 4 (Mus musculus), sequence (Q9QUQ5 whole entry, looked up): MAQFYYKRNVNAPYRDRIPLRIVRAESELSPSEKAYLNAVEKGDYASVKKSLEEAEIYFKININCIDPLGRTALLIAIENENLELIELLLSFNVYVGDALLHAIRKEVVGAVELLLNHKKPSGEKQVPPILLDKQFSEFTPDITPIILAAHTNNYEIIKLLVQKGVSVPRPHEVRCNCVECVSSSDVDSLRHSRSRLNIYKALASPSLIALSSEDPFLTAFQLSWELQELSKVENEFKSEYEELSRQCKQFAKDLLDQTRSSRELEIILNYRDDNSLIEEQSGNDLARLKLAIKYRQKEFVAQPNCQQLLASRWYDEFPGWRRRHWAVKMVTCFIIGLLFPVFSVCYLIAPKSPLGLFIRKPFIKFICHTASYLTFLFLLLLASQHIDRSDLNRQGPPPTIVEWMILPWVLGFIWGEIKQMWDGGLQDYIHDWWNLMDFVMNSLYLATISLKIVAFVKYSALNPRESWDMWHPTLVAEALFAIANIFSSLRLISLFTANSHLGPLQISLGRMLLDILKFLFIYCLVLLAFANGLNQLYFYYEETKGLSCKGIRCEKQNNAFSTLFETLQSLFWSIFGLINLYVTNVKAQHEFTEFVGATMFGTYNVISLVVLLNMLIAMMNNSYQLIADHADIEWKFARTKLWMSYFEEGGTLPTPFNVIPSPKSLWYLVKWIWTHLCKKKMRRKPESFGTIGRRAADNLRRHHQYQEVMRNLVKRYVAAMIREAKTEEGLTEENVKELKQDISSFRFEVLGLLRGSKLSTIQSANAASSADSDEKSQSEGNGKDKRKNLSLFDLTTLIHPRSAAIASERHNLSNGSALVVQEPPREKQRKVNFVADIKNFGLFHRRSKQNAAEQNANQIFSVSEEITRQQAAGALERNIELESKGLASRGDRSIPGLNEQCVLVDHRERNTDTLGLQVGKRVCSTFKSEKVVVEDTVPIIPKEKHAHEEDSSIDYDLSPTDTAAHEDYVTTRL
Short transient receptor potential channel 6 (Mus musculus), sequence (Q61143 whole entry, looked up): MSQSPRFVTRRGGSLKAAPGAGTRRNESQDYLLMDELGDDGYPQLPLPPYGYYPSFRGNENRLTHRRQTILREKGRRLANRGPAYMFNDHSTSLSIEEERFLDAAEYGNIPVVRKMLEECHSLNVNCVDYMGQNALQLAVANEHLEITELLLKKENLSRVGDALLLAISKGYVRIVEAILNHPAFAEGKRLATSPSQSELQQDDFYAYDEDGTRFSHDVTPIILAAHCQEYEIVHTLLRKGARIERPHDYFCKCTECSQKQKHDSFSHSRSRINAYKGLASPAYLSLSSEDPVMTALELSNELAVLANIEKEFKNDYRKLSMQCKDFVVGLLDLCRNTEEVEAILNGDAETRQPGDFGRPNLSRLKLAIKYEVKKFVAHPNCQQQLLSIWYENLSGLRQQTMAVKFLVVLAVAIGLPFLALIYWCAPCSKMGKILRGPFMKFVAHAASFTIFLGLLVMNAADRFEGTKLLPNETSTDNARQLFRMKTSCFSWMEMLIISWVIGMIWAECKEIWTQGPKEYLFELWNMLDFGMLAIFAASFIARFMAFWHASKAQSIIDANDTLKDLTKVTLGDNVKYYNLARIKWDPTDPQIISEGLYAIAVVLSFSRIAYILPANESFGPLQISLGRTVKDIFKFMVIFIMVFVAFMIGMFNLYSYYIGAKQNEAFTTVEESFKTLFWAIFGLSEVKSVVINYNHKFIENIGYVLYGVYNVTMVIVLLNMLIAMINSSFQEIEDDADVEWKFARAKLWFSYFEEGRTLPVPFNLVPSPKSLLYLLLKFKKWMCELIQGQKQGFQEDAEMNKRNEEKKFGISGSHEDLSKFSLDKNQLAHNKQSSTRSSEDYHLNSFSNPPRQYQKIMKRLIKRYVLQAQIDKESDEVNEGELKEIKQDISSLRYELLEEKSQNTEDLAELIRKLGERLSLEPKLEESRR

| SMILES | outcome [1] | outcome [2] | outcome [3] | outcome [4] | outcome [5] | outcome [6] | outcome [7] | outcome [8] | outcome [9] | outcome [10] | outcome [11] | outcome [12] | outcome [13] | outcome [14] | outcome [15] | outcome [16] | outcome [17] | potentiation [4] | potentiation [15] | activation [17] |
| --- | --- | --- | --- | --- | --- | --- | --- | --- | --- | --- | --- | --- | --- | --- | --- | --- | --- | --- | --- | --- |
| Cc1cc(Nc2ccc3c(c2)OCCO3)c2cc(Cl)ccc2n1 | inactive | inactive | inactive | inactive | inactive | inactive | inactive | inactive | inactive | inactive | inactive | inactive | inactive | inactive | inactive | inactive | inactive | – | – | – |
| CCOc1ccc(-n2cnnn2)cc1S(=O)(=O)NCc1ccccc1 | inactive | inactive | inactive | inactive | inactive | inactive | inactive | inactive | inactive | inactive | inactive | inactive | inactive | inactive | inactive | inactive | inactive | – | – | – |
| CC(C)c1nc2ccc(Br)cn2c1NC1CCCC1 | inactive | inactive | inactive | inactive | inactive | inactive | inactive | inactive | inactive | inactive | inactive | inactive | inactive | inactive | inactive | inactive | inactive | – | – | – |
| Cc1ccc(C(=O)OCCN2CCN(c3ncc(C(F)(F)F)cc3Cl)CC2)cc1 | inactive | inactive | inactive | – | inactive | inactive | inactive | inactive | inactive | inactive | inactive | inactive | inactive | inactive | – | inactive | inactive | 9% (active) | 14.3% (active) | – |
| CC1CCC2C(C1)c1sc(=O)[nH]c1SC2(C)C (stereo not given) | inactive | inactive | inactive | inactive | inactive | inactive | inactive | inactive | inactive | inactive | inactive | inactive | inactive | inactive | inactive | inactive | inactive | – | – | – |
| COc1ccc(S(=O)(=O)N2CCCCCC2)cc1C(=O)N(C)Cc1ccc(Cl)cc1Cl | inactive | inactive | inactive | – | inactive | inactive | inactive | inactive | inactive | inactive | inactive | inactive | inactive | inactive | – | inactive | – | 46% (active) | 14.4% (active) | 2180% (active) |
| C=CCOc1ccc(CN(C)Cc2nc3cc(C(F)(F)F)ccc3c(=O)[nH]2)cc1 | inactive | inactive | inactive | inactive | inactive | inactive | inactive | inactive | inactive | inactive | inactive | inactive | inactive | inactive | – | inactive | inactive | – | 10.9% (active) | – |
| Clc1ccc(N=C2SCC3CCCCN23)cc1 (stereo not given) | inactive | inactive | inactive | – | inactive | inactive | inactive | inactive | inactive | inactive | inactive | inactive | inactive | inactive | – | inactive | inactive | 10% (active) | 35.2% (active) | – |
| CCOC(=O)c1c(NC(NC(C)=O)C(Cl)(Cl)Cl)sc2c1CCCC2 (stereo not given) | inactive | inactive | inactive | inactive | inactive | inactive | inactive | inactive | inactive | inactive | inactive | inactive | inactive | inactive | – | inactive | inactive | – | 7.17% (active) | – |
| COc1cc(/C=C2/SC(=O)NC2=O)ccc1OCc1ccccc1 | inactive | inactive | inactive | inactive | inactive | inactive | inactive | inactive | inactive | inactive | inactive | inactive | inactive | inactive | inactive | inactive | inactive | – | – | – |
| CCCn1nc(C(=O)NC2CCCc3ccccc32)c2ccccc2c1=O (stereo not given) | inactive | inactive | inactive | – | inactive | inactive | inactive | inactive | inactive | inactive | inactive | inactive | inactive | inactive | – | inactive | inactive | 22% (active) | 19.5% (active) | – |
| COC(=O)C1=C(CCc2ccccc2)NC(=O)NC1c1ccc(Cl)cc1 (stereo not given) | inactive | inactive | inactive | – | inactive | inactive | inactive | inactive | inactive | inactive | inactive | inactive | inactive | inactive | – | inactive | inactive | 35% (active) | 39.7% (active) | – |
| CCOc1nc(C)cc(C)c1S(=O)(=O)c1cccc(C)c1 | inactive | inactive | inactive | inactive | inactive | inactive | inactive | inactive | inactive | inactive | inactive | inactive | inactive | inactive | inactive | inactive | inactive | – | – | – |
| CN(C)CCOC(=O)C1(c2ccccc2)CCOCC1 | inactive | inactive | inactive | – | inactive | inactive | inactive | inactive | inactive | inactive | inactive | inactive | inactive | inactive | – | inactive | inactive | 8% (active) | 23.2% (active) | – |
| Cc1ccc(C(=O)NNC(=O)C2CSC3(C)CCC(=O)N23)cc1 (stereo not given) | inactive | inactive | inactive | inactive | inactive | inactive | inactive | inactive | inactive | inactive | inactive | inactive | inactive | inactive | – | inactive | inactive | – | 7.03% (active) | – |
